# Values joined by “and” are separate entries in the source; they are usually repeats but may differ in a detail not shown here. Equal entries are not always repeated. Among all 130,000 compounds or so, about 1,900 (1.5%) were called active. About 5% were inconclusive and are not listed. The full list was thinned out, with actives kept by preference. A number with no mark means an inactive call. Calls come from the whole dose curve; as a rule, active = well fitted cell-killing curve with a large enough effect; inconclusive = small, poorly fitted or top-dose-only effect; inactive = no such curve, though single readings can be large or run the other way.
# Assay: qHTS Screen for Compounds that Selectively Target Cancer Cells with p53 Mutations: Cytotoxicity of p53ts Cells at the Nonpermissive Temperature; note: nearly all actives have a fitted effect of over 55% in size
# Conditions: H1299-p53A138V viability at 39C, ATP luminescence, 24 h; series mostly up to 46.1 µM; activity change, negative = cell killing: at the top concentration
# % is set by controls: 0 for no effect and ±100 for the full control effect; potency is the fitted concentration of half-maximal effect.
Structure (SMILES),"activity change, negative = cell killing",Potency
CN(c1nc2ccccc2n2c(-c3ccco3)nnc12)S(=O)(=O)c1ccccc1,1.85%,
CN(C(=O)CN1C(=O)CCSc2ccc(S(=O)(=O)N3CCCC3)cc21)c1ccccc1,-4.63%,
N#Cc1ccccc1-c1ccc2ncnc(NCc3cccnc3)c2c1,-2.85%,
COc1ccc(/C=C/NC(=O)Cc2ccc(OC)c(OC)c2)cc1,-6.46% [at 9.22 µM] and 8.2% [at 9.22 µM],
COc1ccc(C(=O)Nc2nncs2)c(OC)c1,-26.2%,
CCCN(CCC)C(=O)Cn1c(=O)n(-c2ccc(Cl)cc2)c(=O)c2c3c(sc21)CCCCC3,-16.4%,
CCOc1ccc(NC(=O)CN(Cc2ccccc2)S(=O)(=O)c2ccc(Cl)cc2)cc1,-8.08%,
CCOc1ccc(N(Cc2ccccc2)C(=O)c2nc(SCC)ncc2Cl)cc1,-14.9%,
COc1ccc(C(=O)Nc2onc3c2CCCC3)cc1,,10 µM (active)
Cc1ccc(C)c(N2CCN(c3ccc4cc(S(=O)(=O)N5CCC(C)CC5)ccc4n3)CC2)c1,-15.3%,
Cc1ccc(Cl)cc1NC(=O)C1CCCN(c2cnccn2)C1 (stereo unspecified),-7.25%,
COc1cccc(NC(=O)CSc2cc(=O)n(C)c3ccc(Cl)cc23)c1,-18.7%,
COc1ccc(CC(=O)NCCc2sc3nc(-c4ccc(OC)cc4)nn3c2C)cc1,-18%,
CCN1C(=O)c2ccccc2S(=O)c2ccc(C(=O)NCc3ccc(F)cc3)cc21 (stereo unspecified),1.95%,
CCOC(=O)c1scc(-c2ccccc2)c1S(=O)(=O)Nc1ccccc1F,-11.6%,
C=CC(=O)c1ccc2ccccc2c1,,10 µM (active)
CCN(CCCCOC(=O)c1ccc(OC)c(OC)c1)C(C)Cc1ccc(OC)cc1 (stereo unspecified),1.21%,
Cc1ccc(S(=O)(=O)/N=C(/Nc2ccccn2)c2ccc(Cl)cc2)cc1,-15.9%,
COc1c2c(cc3occ(-c4ccc5c(c4)OCO5)c(=O)c13)OC(C)(C)C=C2,,10 µM (active)
Cc1ccc(C(=O)N2CCCCCC2)cc1Br,5.68%,
CC(=O)N1CCc2cc(Br)cc(S(=O)(=O)CCC(=O)NCCc3ccc(Cl)cc3)c21,-2.18%,
CCOC(=O)c1c(C)oc2nc(C)nc(Nc3ccc(CC)cc3)c12,12.3%,
O=C(NCCS(=O)(=O)N1CCN(c2ccc(F)cc2)CC1)c1ccccc1Br,-17.1%,
Cc1ccc(NC(=O)c2nc(S(=O)(=O)Cc3cccc(C)c3)ncc2Cl)cc1,,10 µM (active)
CCc1cccc(-n2nnc(-c3nsc(NC(=O)c4ccc(C)cc4)n3)c2C)c1,7.17%,
O=C(CCn1ccc2cc(S(=O)(=O)N3CCCC3)ccc21)NCc1cccc(Cl)c1,-25.5%,

# — PubChem BioAssay AID902 (National Center for Advancing Translational Sciences (NCATS), 2007)
